PMC5540273 (PLoS ONE, 2017)

Legend:
Conditions in all cases: concentration: 1 μM, replicates: in singlicate; n = 1
CDK2 = test system: CDK2
CDK3 = test system: CDK3
CDK4-cyclinD1 = test system: CDK4-cyclinD1
CDK4-cyclinD3 = test system: CDK4-cyclinD3
CDK4 = test system: CDK4
CDK5 = test system: CDK5
CDK7 = test system: CDK7
CDK8 = test system: CDK8
CDK9 = test system: CDK9
CDKL1 = test system: CDKL1
CDKL2 = test system: CDKL2
CDKL3 = test system: CDKL3
CDKL5 = test system: CDKL5
CHEK1 = test system: CHEK1
CHEK2 = test system: CHEK2
CIT = test system: CIT
CLK1 = test system: CLK1
CLK2 = test system: CLK2
CLK3 = test system: CLK3
CLK4 = test system: CLK4
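Note: KINOMEscan kinase panel screen.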

SMILES: CC(C)(C)c1ccc(-n2cnc3c(N)ncnc32)cc1 [SKF-97263]
- %Inh (CDK2): 0%
- %Inh (CDK3): 3%
- %Inh (CDK4-cyclinD1): 0%
- %Inh (CDK4-cyclinD3): 0%
- %Inh (CDK4): 0%
- %Inh (CDK5): 0%
- %Inh (CDK7): 0%
- %Inh (CDK8): 0%
- %Inh (CDK9): 0%
- %Inh (CDKL1): 0%
- %Inh (CDKL2): 0%
- %Inh (CDKL3): 0%
- %Inh (CDKL5): 0%
- %Inh (CHEK1): 34%
- %Inh (CHEK2): 0%
- %Inh (CIT): 31%
- %Inh (CLK1): 36%
- %Inh (CLK2): 20%
- %Inh (CLK3): 19%
- %Inh (CLK4): 50%

SMILES: Cl.c1ccc(Cn2ccc3cc(Nc4ncnc5ccccc45)ccc32)cc1 [GW275568]
- %Inh (CDK2): 1%
- %Inh (CDK3): 16%
- %Inh (CDK4-cyclinD1): 0%
- %Inh (CDK4-cyclinD3): 16%
- %Inh (CDK4): 31%
- %Inh (CDK5): 0%
- %Inh (CDK7): 13%
- %Inh (CDK8): 5%
- %Inh (CDK9): 27%
- %Inh (CDKL1): 18%
- %Inh (CDKL2): 4%
- %Inh (CDKL3): 8%
- %Inh (CDKL5): 0%
- %Inh (CHEK1): 2%
- %Inh (CHEK2): 27%
- %Inh (CIT): 5%
- %Inh (CLK1): 26%
- %Inh (CLK2): 10%
- %Inh (CLK3): 59%
- %Inh (CLK4): 0%

SMILES: CC(C)(C)OC(=O)NC1CCCN(c2cc(-c3ccc4c(N)n[nH]c4c3)nc(N)n2)C1 (stereo not drawn) [GSK2286096]
- %Inh (CDK2): 0%
- %Inh (CDK3): 0%
- %Inh (CDK4-cyclinD1): 0%
- %Inh (CDK4-cyclinD3): 0%
- %Inh (CDK4): 0%
- %Inh (CDK5): 0%
- %Inh (CDK7): 0%
- %Inh (CDK8): 0%
- %Inh (CDK9): 2%
- %Inh (CDKL1): 0%
- %Inh (CDKL2): 5%
- %Inh (CDKL3): 0%
- %Inh (CDKL5): 7%
- %Inh (CHEK1): 0%
- %Inh (CHEK2): 0%
- %Inh (CIT): 26%
- %Inh (CLK1): 55%
- %Inh (CLK2): 27%
- %Inh (CLK3): 7%
- %Inh (CLK4): 16%

SMILES: CNc1nccc(-c2c(-c3ccc(F)cc3)ncn2C2CCN(C)CC2)n1 [SB-222903]
- %Inh (CDK2): 0%
- %Inh (CDK3): 0%
- %Inh (CDK4-cyclinD1): 0%
- %Inh (CDK4-cyclinD3): 0%
- %Inh (CDK4): 0%
- %Inh (CDK5): 0%
- %Inh (CDK7): 0%
- %Inh (CDK8): 46%
- %Inh (CDK9): 1%
- %Inh (CDKL1): 13%
- %Inh (CDKL2): 0%
- %Inh (CDKL3): 0%
- %Inh (CDKL5): 0%
- %Inh (CHEK1): 0%
- %Inh (CHEK2): 6%
- %Inh (CIT): 53%
- %Inh (CLK1): 0%
- %Inh (CLK2): 3%
- %Inh (CLK3): 12%
- %Inh (CLK4): 0%

SMILES: Nc1nc(-c2ccccn2)c(-c2ccnc3ccccc23)s1 [GW548057]
- %Inh (CDK2): 0%
- %Inh (CDK3): 5%
- %Inh (CDK4-cyclinD1): 49%
- %Inh (CDK4-cyclinD3): 0%
- %Inh (CDK4): 0%
- %Inh (CDK5): 0%
- %Inh (CDK7): 2%
- %Inh (CDK8): 56%
- %Inh (CDK9): 0%
- %Inh (CDKL1): 12%
- %Inh (CDKL2): 24%
- %Inh (CDKL3): 0%
- %Inh (CDKL5): 0%
- %Inh (CHEK1): 0%
- %Inh (CHEK2): 46%
- %Inh (CIT): 6%
- %Inh (CLK1): 14%
- %Inh (CLK2): 16%
- %Inh (CLK3): 30%
- %Inh (CLK4): 40%

SMILES: Cc1ccc(C)c(NC(=O)NCCNc2ccnc(Nc3ccc(F)cc3)n2)c1 [GSK1379878]
- %Inh (CDK2): 0%
- %Inh (CDK3): 0%
- %Inh (CDK4-cyclinD1): 0%
- %Inh (CDK4-cyclinD3): 0%
- %Inh (CDK4): 43%
- %Inh (CDK5): 0%
- %Inh (CDK7): 0%
- %Inh (CDK8): 29%
- %Inh (CDK9): 0%
- %Inh (CDKL1): 0%
- %Inh (CDKL2): 0%
- %Inh (CDKL3): 0%
- %Inh (CDKL5): 0%
- %Inh (CHEK1): 5%
- %Inh (CHEK2): 0%
- %Inh (CIT): 8%
- %Inh (CLK1): 23%
- %Inh (CLK2): 0%
- %Inh (CLK3): 0%
- %Inh (CLK4): 0%

SMILES: O=C(Nc1ccccc1)Nc1ccc(Oc2ccc3nccn3n2)cc1
- %Inh (CDK2): 0%
- %Inh (CDK3): 1%
- %Inh (CDK4-cyclinD1): 0%
- %Inh (CDK4-cyclinD3): 0%
- %Inh (CDK4): 0%
- %Inh (CDK5): 0%
- %Inh (CDK7): 0%
- %Inh (CDK8): 23%
- %Inh (CDK9): 0%
- %Inh (CDKL1): 36%
- %Inh (CDKL2): 5%
- %Inh (CDKL3): 0%
- %Inh (CDKL5): 0%
- %Inh (CHEK1): 0%
- %Inh (CHEK2): 49%
- %Inh (CIT): 3%
- %Inh (CLK1): 30%
- %Inh (CLK2): 0%
- %Inh (CLK3): 0%
- %Inh (CLK4): 0%

SMILES: CS(=O)(=O)CCNCc1nc(-c2ccc3ncnc(Nc4ccc(OCc5cccc(F)c5)c(Cl)c4)c3c2)cs1.Cl [GW583340]
- %Inh (CDK2): 0%
- %Inh (CDK3): 0%
- %Inh (CDK4-cyclinD1): 0%
- %Inh (CDK4-cyclinD3): 0%
- %Inh (CDK4): 34%
- %Inh (CDK5): 0%
- %Inh (CDK7): 0%
- %Inh (CDK8): 3%
- %Inh (CDK9): 10%
- %Inh (CDKL1): 0%
- %Inh (CDKL2): 2%
- %Inh (CDKL3): 0%
- %Inh (CDKL5): 0%
- %Inh (CHEK1): 0%
- %Inh (CHEK2): 0%
- %Inh (CIT): 23%
- %Inh (CLK1): 33%
- %Inh (CLK2): 0%
- %Inh (CLK3): 12%
- %Inh (CLK4): 0%

SMILES: CN1c2ccc(-c3ccc(C(=O)NCCO)cc3)cc2-c2[nH]ncc2S1(=O)=O
- %Inh (CDK2): 2%
- %Inh (CDK3): 0%
- %Inh (CDK4-cyclinD1): 20%
- %Inh (CDK4-cyclinD3): 12%
- %Inh (CDK4): 0%
- %Inh (CDK5): 0%
- %Inh (CDK7): 32%
- %Inh (CDK8): 0%
- %Inh (CDK9): 0%
- %Inh (CDKL1): 22%
- %Inh (CDKL2): 0%
- %Inh (CDKL3): 1%
- %Inh (CDKL5): 0%
- %Inh (CHEK1): 0%
- %Inh (CHEK2): 65%
- %Inh (CIT): 2%
- %Inh (CLK1): 44%
- %Inh (CLK2): 86%
- %Inh (CLK3): 25%
- %Inh (CLK4): 40%

SMILES: Cn1ccc2ncnc(Nc3ccc(Oc4cccc(Cl)c4)c(Cl)c3)c21
- %Inh (CDK2): 0%
- %Inh (CDK3): 0%
- %Inh (CDK4-cyclinD1): 0%
- %Inh (CDK4-cyclinD3): 0%
- %Inh (CDK4): 0%
- %Inh (CDK5): 21%
- %Inh (CDK7): 14%
- %Inh (CDK8): 22%
- %Inh (CDK9): 15%
- %Inh (CDKL1): 10%
- %Inh (CDKL2): 23%
- %Inh (CDKL3): 26%
- %Inh (CDKL5): 23%
- %Inh (CHEK1): 2%
- %Inh (CHEK2): 7%
- %Inh (CIT): 0%
- %Inh (CLK1): 0%
- %Inh (CLK2): 0%
- %Inh (CLK3): 0%
- %Inh (CLK4): 1%

SMILES: O=C(Nc1n[nH]c2nc(-c3ccco3)c(Br)cc12)c1ccc(CN2CCCC2)cc1.O=C(O)[C@H](O)[C@@H](O)C(=O)O [SB-742352]
- %Inh (CDK2): 0%
- %Inh (CDK3): 0%
- %Inh (CDK4-cyclinD1): 0%
- %Inh (CDK4-cyclinD3): 0%
- %Inh (CDK4): 0%
- %Inh (CDK5): 0%
- %Inh (CDK7): 0%
- %Inh (CDK8): 0%
- %Inh (CDK9): 0%
- %Inh (CDKL1): 24%
- %Inh (CDKL2): 62%
- %Inh (CDKL3): 0%
- %Inh (CDKL5): 0%
- %Inh (CHEK1): 0%
- %Inh (CHEK2): 0%
- %Inh (CIT): 0%
- %Inh (CLK1): 16%
- %Inh (CLK2): 12%
- %Inh (CLK3): 0%
- %Inh (CLK4): 8%

SMILES: OCCOCCn1ccc2ncnc(Nc3ccc(Oc4cccc(Cl)c4)c(Cl)c3)c21
- %Inh (CDK2): 0%
- %Inh (CDK3): 0%
- %Inh (CDK4-cyclinD1): 0%
- %Inh (CDK4-cyclinD3): 0%
- %Inh (CDK4): 0%
- %Inh (CDK5): 0%
- %Inh (CDK7): 0%
- %Inh (CDK8): 0%
- %Inh (CDK9): 0%
- %Inh (CDKL1): 0%
- %Inh (CDKL2): 0%
- %Inh (CDKL3): 5%
- %Inh (CDKL5): 0%
- %Inh (CHEK1): 0%
- %Inh (CHEK2): 0%
- %Inh (CIT): 2%
- %Inh (CLK1): 0%
- %Inh (CLK2): 0%
- %Inh (CLK3): 0%
- %Inh (CLK4): 0%
